The source of these data is PMC7862700, “An all-to-all approach to the identification of sequence-specific readers for epigenetic DNA modifications on cytosine”.

Common to all, as to test: DAPPL (digital affinity profiling via proximity ligation, sequencing); 10 mM Tris-HCl pH 7.5, 50 mM NaCl, 1 mM DTT, 4% glycerol, room temperature, 30 min; GST-TFs on glutathione beads, 16-mer random dsDNA library, 0.1% formaldehyde crosslink after washing; high values mean tight binding
The target of experiment [1] is T1, FEV (Homo sapiens, UniProt Q99581 1-238).
T1 sequence: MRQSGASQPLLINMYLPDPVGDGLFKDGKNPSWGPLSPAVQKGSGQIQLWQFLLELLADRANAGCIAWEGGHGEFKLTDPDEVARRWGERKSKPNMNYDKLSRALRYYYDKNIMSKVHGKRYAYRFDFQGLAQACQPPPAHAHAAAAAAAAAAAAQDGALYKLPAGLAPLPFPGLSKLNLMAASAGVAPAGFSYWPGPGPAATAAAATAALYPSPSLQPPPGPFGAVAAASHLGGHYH
Conditions: protein: recombinant; tags: N-terminal GST; dsDNA, one strand shown. A digest of the protocol: (§1)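 Binding signal is given per hexamer as its read frequency for a factor divided by its frequency in the tag-only sample. GST-fused human transcription factors were expressed in yeast, captured on glutathione beads, barcoded with DNA and pooled with that sample, then incubated with 200 nmole of a 16-mer random double-stranded DNA library in Tris/NaCl/DTT/glycerol buffer for 30 min at room temperature. The pools were then washed, crosslinked, proximity-ligated, amplified by PCR and sequenced on an Illumina NextSeq500.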

In experiment [2] the target is ETV5 (Homo sapiens, UniProt P41161 1-510). As to conditions: protein: recombinant; tags: N-terminal GST; dsDNA, one strand shown. Put shortly:
as §1

Experiment [3] has as its target HSF1 (Homo sapiens, UniProt Q00613 1-529). Conditions: protein: recombinant; tags: N-terminal GST; chain copies: 3; dsDNA, one strand shown. Put shortly: as §1
Experiment [4] addresses T2, SPIC (Homo sapiens, UniProt Q8N5J4 1-248).
T2 sequence: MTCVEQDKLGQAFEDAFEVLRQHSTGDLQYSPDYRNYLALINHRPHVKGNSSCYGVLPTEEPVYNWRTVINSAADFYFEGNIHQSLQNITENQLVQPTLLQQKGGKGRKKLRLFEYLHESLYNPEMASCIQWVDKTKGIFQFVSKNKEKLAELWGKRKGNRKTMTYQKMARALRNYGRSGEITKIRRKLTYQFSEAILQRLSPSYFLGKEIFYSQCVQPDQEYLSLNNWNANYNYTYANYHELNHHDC
Conditions: protein: recombinant; tags: N-terminal GST; dsDNA, one strand shown. A digest of the protocol: as §1

Experiment [5] deals with ELF4 (Homo sapiens, UniProt Q99607 1-663). Conditions: protein: recombinant; tags: N-terminal GST; dsDNA, one strand shown. Put shortly: as §1
Sequence of ELF4 (Q99607 whole entry): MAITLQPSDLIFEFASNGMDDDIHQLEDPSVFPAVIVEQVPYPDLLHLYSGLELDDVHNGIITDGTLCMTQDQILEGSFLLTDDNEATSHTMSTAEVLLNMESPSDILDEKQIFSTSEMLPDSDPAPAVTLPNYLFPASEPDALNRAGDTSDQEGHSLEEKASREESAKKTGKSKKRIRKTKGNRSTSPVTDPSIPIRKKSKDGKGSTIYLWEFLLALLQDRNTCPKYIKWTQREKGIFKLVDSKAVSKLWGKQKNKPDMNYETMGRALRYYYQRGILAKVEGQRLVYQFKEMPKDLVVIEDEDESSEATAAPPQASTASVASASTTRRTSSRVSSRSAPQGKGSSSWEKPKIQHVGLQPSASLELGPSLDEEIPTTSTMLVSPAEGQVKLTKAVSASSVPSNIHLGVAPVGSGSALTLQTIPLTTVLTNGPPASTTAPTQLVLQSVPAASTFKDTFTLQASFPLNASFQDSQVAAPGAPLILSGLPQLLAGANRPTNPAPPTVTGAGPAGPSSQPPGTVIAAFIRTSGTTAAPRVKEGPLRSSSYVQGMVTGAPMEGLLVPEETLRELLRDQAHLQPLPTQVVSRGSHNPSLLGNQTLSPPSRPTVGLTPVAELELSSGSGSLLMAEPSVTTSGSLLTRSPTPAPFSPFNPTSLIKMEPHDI
The target of experiment [6] is T3, ELK4 (Homo sapiens, UniProt P28324-2 1-405).
T3 sequence: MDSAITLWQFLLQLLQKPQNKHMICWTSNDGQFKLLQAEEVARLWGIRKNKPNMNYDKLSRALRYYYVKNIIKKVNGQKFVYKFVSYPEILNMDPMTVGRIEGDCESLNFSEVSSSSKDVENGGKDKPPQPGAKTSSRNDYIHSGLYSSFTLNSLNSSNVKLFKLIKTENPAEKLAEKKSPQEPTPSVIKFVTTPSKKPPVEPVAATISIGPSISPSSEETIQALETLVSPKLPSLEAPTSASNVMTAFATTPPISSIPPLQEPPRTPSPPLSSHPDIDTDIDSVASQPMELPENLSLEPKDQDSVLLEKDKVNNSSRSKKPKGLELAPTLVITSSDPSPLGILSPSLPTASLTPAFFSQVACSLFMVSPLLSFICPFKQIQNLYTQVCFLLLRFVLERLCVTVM
As to conditions: protein: recombinant; tags: N-terminal GST; dsDNA, one strand shown. A digest of the protocol: as §1

The target of experiment [7] is T4, ETV2 (Homo sapiens, UniProt O00321 1-342).
T4 sequence: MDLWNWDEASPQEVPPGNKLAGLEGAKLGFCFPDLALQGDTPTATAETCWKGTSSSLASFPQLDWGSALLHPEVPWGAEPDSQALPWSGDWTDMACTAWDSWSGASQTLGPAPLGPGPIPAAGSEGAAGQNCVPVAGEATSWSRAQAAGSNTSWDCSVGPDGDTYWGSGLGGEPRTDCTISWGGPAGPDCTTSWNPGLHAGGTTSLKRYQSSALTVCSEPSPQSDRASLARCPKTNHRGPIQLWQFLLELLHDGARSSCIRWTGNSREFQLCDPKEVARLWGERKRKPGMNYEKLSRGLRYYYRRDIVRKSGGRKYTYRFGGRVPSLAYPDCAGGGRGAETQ
As to conditions: protein: recombinant; tags: N-terminal GST; dsDNA, one strand shown. A digest of the protocol:
as §1

Experiment [8] addresses T5, ELF3 (Homo sapiens, UniProt P78545 1-371).
T5 sequence: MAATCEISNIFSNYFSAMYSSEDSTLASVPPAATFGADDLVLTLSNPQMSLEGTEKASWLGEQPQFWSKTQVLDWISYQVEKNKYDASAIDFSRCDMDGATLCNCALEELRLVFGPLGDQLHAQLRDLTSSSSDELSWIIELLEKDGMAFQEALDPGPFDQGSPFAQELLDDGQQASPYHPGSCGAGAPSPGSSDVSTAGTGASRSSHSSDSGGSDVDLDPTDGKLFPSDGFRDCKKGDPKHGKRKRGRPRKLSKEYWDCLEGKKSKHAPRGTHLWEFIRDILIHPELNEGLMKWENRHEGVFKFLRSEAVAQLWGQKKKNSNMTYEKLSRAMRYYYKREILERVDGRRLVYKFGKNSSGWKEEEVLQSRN
Conditions: protein: recombinant; tags: N-terminal GST; dsDNA, one strand shown. Put shortly:
as §1

The target in experiment [9] is CRX (Homo sapiens, UniProt O43186 1-299). As to conditions: protein: recombinant; tags: N-terminal GST; dsDNA, one strand shown. A digest of the protocol:
as §1

The target of experiment [10] is ETV1 (Homo sapiens, UniProt P50549 1-477). As to conditions: protein: recombinant; tags: N-terminal GST; dsDNA, one strand shown. Put shortly:
as §1

The target of experiment [11] is T6, ERF (Homo sapiens, UniProt P50548 1-548).
T6 sequence: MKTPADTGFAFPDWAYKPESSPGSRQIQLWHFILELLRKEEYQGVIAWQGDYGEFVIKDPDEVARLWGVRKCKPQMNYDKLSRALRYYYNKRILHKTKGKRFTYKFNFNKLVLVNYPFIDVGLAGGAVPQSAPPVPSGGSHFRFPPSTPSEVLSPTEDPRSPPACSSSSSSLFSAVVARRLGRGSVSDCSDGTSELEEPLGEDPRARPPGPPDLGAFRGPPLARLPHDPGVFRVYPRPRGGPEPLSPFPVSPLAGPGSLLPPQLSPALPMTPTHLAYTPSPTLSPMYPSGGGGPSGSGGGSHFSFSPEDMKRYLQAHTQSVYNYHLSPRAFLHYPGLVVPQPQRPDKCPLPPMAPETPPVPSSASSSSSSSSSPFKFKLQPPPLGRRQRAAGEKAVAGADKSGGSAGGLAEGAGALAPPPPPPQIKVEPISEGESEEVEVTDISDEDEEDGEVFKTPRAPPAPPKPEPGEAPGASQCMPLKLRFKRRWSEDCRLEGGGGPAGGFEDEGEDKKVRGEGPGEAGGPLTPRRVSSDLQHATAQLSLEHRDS
As to conditions: protein: recombinant; tags: N-terminal GST; dsDNA, one strand shown. Put shortly:
as §1

For experiment [12], the target named is T7, ETV3L (Homo sapiens, UniProt Q6ZN32 1-361).
T7 sequence: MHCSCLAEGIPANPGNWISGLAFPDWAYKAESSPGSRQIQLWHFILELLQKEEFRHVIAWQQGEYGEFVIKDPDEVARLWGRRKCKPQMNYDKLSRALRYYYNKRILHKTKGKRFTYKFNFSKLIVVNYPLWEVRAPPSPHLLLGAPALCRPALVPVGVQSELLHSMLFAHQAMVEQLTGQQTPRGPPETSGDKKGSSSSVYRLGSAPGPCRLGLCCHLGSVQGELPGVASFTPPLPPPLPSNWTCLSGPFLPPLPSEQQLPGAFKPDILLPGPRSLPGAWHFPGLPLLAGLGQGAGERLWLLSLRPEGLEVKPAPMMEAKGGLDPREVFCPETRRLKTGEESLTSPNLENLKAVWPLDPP
Conditions: protein: recombinant; tags: N-terminal GST; dsDNA, one strand shown. Put shortly:
as §1

Experiment [13] addresses T8, ETS2 (Homo sapiens, UniProt P15036 1-469).
T8 sequence: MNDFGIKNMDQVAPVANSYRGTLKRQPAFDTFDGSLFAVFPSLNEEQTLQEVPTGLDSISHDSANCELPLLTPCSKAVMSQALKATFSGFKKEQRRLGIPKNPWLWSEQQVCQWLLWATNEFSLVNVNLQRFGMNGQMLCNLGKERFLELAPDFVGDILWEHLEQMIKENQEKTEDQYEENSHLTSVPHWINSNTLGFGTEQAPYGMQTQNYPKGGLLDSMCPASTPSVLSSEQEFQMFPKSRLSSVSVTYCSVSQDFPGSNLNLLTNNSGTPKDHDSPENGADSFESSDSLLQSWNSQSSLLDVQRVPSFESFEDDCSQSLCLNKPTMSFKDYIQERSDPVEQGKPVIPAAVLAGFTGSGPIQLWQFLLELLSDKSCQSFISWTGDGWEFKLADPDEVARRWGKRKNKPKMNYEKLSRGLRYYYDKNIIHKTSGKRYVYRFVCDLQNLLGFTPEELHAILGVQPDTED
Conditions: protein: recombinant; tags: N-terminal GST; dsDNA, one strand shown. A digest of the protocol:
as §1

The target in experiment [14] is T9, SPDEF (Homo sapiens, UniProt O95238 1-335).
T9 sequence: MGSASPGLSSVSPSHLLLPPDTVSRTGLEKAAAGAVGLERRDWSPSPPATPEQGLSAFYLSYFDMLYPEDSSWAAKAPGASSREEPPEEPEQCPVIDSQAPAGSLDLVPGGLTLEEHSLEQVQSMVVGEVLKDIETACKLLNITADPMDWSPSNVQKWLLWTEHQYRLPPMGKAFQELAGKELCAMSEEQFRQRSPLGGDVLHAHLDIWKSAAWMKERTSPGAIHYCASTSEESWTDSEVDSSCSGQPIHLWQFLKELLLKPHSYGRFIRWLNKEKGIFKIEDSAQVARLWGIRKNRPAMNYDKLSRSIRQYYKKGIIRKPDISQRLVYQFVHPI
As to conditions: protein: recombinant; tags: N-terminal GST; dsDNA, one strand shown. A digest of the protocol: as §1

Experiment [15] has as its target T10, ETV7 (Homo sapiens, UniProt Q9Y603 1-341).
T10 sequence: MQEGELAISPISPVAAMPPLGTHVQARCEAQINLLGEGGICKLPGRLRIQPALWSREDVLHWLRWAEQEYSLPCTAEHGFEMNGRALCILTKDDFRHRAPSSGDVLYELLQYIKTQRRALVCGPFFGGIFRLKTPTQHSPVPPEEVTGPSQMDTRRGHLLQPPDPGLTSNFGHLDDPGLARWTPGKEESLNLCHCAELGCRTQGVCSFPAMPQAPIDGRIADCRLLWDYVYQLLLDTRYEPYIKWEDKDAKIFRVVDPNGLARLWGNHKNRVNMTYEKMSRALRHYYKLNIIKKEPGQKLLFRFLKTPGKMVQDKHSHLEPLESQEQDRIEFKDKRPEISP
As to conditions: protein: recombinant; tags: N-terminal GST; dsDNA, one strand shown. A digest of the protocol: as §1

The target of experiment [16] is T11, ELF5 (Homo sapiens, UniProt Q9UKW6-2 1-255).
T11 sequence: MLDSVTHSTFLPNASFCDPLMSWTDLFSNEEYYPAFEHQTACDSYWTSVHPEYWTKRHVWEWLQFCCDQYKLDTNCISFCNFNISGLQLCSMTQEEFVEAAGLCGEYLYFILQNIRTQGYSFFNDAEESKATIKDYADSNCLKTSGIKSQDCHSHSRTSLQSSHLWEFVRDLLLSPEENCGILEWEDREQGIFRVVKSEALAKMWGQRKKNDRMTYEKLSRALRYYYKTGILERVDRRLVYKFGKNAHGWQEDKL
As to conditions: protein: recombinant; tags: N-terminal GST; dsDNA, one strand shown. A digest of the protocol:
as §1

The target of experiment [17] is T12, ETV3 (Homo sapiens, UniProt P41162-2 1-143).
T12 sequence: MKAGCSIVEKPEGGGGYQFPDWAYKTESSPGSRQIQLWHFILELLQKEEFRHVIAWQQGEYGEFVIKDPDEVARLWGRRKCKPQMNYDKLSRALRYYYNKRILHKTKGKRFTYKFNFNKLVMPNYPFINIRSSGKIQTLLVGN
Conditions: protein: recombinant; tags: N-terminal GST; dsDNA, one strand shown. A digest of the protocol: as §1

The target of experiment [18] is ETV6 (Homo sapiens, UniProt P41212 1-452). As to conditions: protein: recombinant; tags: N-terminal GST; dsDNA, one strand shown. Put shortly:
as §1

Sequence of ETV1 (P50549 whole entry): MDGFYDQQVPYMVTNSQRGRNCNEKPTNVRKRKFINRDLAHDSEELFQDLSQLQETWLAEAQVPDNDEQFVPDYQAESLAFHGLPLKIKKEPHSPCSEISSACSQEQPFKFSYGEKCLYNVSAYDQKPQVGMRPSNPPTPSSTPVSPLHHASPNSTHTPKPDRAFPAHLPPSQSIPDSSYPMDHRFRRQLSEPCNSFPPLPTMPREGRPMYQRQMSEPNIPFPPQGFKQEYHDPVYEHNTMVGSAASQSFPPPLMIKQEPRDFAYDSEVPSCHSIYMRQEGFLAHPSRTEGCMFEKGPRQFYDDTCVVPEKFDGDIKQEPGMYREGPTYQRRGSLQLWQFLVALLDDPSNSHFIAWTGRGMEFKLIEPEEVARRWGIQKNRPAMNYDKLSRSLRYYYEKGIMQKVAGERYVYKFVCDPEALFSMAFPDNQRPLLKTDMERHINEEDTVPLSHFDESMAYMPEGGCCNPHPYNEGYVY
Sequence of HSF1 (Q00613 whole entry): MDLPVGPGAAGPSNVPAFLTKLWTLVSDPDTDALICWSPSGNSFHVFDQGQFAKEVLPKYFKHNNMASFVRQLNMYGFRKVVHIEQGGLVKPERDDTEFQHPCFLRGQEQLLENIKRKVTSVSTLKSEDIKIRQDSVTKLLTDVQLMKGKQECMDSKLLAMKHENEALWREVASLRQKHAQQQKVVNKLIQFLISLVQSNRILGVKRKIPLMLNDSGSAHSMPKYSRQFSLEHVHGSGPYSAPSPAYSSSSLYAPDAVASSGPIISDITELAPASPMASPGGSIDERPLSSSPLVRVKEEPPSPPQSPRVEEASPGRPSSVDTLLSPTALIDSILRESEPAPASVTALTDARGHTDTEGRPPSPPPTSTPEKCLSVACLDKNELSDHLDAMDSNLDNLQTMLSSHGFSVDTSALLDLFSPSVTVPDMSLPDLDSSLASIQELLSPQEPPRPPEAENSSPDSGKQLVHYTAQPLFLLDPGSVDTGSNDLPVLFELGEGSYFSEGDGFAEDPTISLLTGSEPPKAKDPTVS
Sequence of ETV5 (P41161 whole entry): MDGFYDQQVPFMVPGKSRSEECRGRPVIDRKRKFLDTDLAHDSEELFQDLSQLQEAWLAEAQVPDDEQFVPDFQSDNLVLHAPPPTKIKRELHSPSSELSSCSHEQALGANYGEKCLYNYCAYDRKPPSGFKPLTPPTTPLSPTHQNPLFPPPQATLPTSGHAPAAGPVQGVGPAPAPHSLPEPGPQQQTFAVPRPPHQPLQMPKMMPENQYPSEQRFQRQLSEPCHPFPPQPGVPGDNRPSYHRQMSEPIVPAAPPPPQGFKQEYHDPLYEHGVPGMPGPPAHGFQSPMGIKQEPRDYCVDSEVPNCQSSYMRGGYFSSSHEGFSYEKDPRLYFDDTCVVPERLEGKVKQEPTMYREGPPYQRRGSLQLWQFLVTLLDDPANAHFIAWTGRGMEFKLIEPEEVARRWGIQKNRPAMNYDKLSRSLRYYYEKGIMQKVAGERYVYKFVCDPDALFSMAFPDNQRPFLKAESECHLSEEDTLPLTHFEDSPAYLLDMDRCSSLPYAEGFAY
Sequence of ETV6 (P41212 whole entry): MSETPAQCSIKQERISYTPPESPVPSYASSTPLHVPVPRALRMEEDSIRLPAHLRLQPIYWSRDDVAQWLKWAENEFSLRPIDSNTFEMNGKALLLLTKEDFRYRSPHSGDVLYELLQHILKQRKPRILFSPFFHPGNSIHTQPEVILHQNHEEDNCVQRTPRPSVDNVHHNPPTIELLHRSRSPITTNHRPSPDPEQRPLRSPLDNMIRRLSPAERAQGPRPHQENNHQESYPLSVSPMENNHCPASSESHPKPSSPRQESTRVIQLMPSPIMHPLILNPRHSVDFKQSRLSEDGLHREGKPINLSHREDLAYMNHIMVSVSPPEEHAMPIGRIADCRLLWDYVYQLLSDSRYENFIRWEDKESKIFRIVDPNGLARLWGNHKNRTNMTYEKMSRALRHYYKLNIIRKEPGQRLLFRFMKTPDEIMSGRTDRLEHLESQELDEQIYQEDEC
Sequence of CRX (O43186 whole entry): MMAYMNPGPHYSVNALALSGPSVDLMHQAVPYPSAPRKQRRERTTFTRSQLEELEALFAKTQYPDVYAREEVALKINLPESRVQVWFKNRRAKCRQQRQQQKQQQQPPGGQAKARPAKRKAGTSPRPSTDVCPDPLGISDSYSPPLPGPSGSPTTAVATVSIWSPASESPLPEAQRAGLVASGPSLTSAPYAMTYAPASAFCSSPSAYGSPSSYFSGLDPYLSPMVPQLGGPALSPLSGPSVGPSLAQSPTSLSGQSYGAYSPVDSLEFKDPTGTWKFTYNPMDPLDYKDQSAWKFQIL

Regarding ACTCGT, the binding signal in experiment [1] was 1.2 fold enrichment (6-mer frequency, TF over GST control); in [2], 1.22 fold enrichment (6-mer frequency, TF over GST control); in experiment [3], 1.14 fold enrichment (6-mer frequency, TF over GST control); in [4], 1.16 fold enrichment (6-mer frequency, TF over GST control); in experiment [5], 1.3 fold enrichment (6-mer frequency, TF over GST control); in experiment [6] it was 1.28 fold enrichment (6-mer frequency, TF over GST control). The binding signal in experiment [7] was 1.21 fold enrichment (6-mer frequency, TF over GST control); in experiment [8] it was 1.25 fold enrichment (6-mer frequency, TF over GST control); in experiment [9] it was 1.08 fold enrichment (6-mer frequency, TF over GST control); in experiment [10] it was 1.13 fold enrichment (6-mer frequency, TF over GST control); in experiment [11], 1.25 fold enrichment (6-mer frequency, TF over GST control); in experiment [12] it was 1.26 fold enrichment (6-mer frequency, TF over GST control). Also, the binding signal in experiment [13] was 1.27 fold enrichment (6-mer frequency, TF over GST control); in [14], 1.14 fold enrichment (6-mer frequency, TF over GST control); in experiment [15] it was 1.26 fold enrichment (6-mer frequency, TF over GST control); in experiment [16], 1.24 fold enrichment (6-mer frequency, TF over GST control); in experiment [17], 1.21 fold enrichment (6-mer frequency, TF over GST control); in [18] it was 1.16 fold enrichment (6-mer frequency, TF over GST control).
